From PubChem BioAssay AID2718 (Broad Institute, 2010)
Out of some 320,000 compounds screened, about 480 (0.15%) were called active. Another 1% or so got no clear call; they are omitted. The sample holds actives, similar compounds and a random draw of the others, so the mix is not that of the screen. A number with no mark means an inactive call. Rule as the data show it: active = inhibition above about 26% (passing the limit was not always enough); inconclusive = no clear call, values can overlap the other calls.

Target: Histone deacetylase 3 (Homo sapiens) (UniProt O15379)
Assay: HDAC3 deacetylase inhibitors, primary screen, biochemical, fluorescence, cell-free homogeneous (AID 2718)
Conditions: recombinant HDAC3, fluorogenic peptide/trypsin coupled, at 8.3 µM, hits give high values

Sequence of Histone deacetylase 3 (Homo sapiens) (O15379 whole entry, looked up): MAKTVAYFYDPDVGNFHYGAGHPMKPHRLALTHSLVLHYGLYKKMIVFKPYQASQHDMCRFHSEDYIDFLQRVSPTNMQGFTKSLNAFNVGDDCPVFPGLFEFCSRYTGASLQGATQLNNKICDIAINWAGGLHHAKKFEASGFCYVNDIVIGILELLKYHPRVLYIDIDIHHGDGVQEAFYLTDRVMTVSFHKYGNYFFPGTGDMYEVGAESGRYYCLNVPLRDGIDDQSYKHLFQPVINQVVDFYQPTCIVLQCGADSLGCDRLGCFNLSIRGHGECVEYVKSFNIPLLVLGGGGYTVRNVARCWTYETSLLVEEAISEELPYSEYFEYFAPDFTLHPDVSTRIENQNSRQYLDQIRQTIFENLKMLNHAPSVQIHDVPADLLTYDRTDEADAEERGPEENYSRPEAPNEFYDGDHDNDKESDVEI

Row | Compound | inhibition
1 | C#CCOCCOCCOCCNc1nc(N2CCN(C(=O)CCCCCCCCCCNC(=O)[C@H]([C@@H](C)CC)n3cc(CCCCN=C(N)N)nn3)CC2)nc(N2CCN(C(=O)CCCCCCCCCCNC(=O)[C@H](CO)n3cc(CCCSC)nn3)CC2)n1 | 65% (active)
2 | Cc1c(CCO)c(=O)[nH]n1C(=O)c1c(F)cccc1F | -6.64%
3 | CC1(C)CC[C@@]2(C(=O)O)C(C1)C1=CCC3[C@@]4(C)CC[C@H](O)C(C)(C)C4CC[C@@]3(C)[C@]1(C)C[C@H]2O (some centres not stated) | -0.0116%
4 | COc1cccc(NC(=O)C2C(c3ccccc3)C2(Cl)Cl)c1 (configuration not stated) | 10.8%
5 | O=C(O)C1C2C=CC(O2)C1C(=O)NCCc1cccc(Cl)c1 (configuration not stated) | -6.57%
6 | COc1cc(OC)cc(-c2cc3ccc(F)cc3cn2)c1 | 5.76%
7 | COc1cc(OC)c(NC(=O)C2CCCN2C(=O)OCc2ccccc2)cc1Cl (configuration not stated) | 2.9%
8 | C=CCC[C@H](Cc1ccc(F)cc1)C(=O)OC[C@@H](Cc1c[nH]c2ccccc12)NC(=O)[C@H](CC=C)CC(=O)N[C@H](CO)Cc1ccccc1 | 6.12%
9 | CCN(C(=O)COC(=O)c1ccccc1O)c1cccc2ccccc12 | 2.66%
10 | CCOC(=O)C1=C(CC)Nc2ccccc2N=C1N | 5.45%
11 | COC(=O)c1c(CCl)noc1C(=O)NC(C)C | -2.79%
12 | CC(=O)c1ccc(NC(=O)CSc2nc3ccccc3c(=O)n2CCCN2CCOCC2)cc1 | 12.2%
13 | Cc1ccc(NC(=O)Cc2nc(COC(=O)C(C)NS(=O)(=O)c3ccc(C)cc3)cs2)cc1 (configuration not stated) | 1.23%
14 | Fc1ccc2cnc(-c3ccccc3)cc2c1 | -0.273%
15 | COC(=O)c1nc(NC(=O)c2ccccc2)n[nH]1 | 58.7% (active)
16 | C=CC[C@@H](CC(=O)N[C@H](CO)Cc1ccccc1)C(=O)N[C@@H](COC(=O)[C@@H](CC=C)Cc1ccc(F)cc1)Cc1c[nH]c2ccccc12 | 0.653%
17 | Cc1ccc(-c2nn(-c3ccccc3)cc2CN(Cc2ccccc2)C(=O)CCC(=O)O)o1 | -11.8%
18 | C=C(C)COc1ccc(-c2n[nH]c(C)c2-c2ccccc2)c(O)c1 | 28.9% (active)
19 | C=C(Br)CN1CCN(CC(=C)Br)CC1 | -3.73%
20 | CC(=O)Nc1ccc(S(=O)(=O)NCCC(=O)N2CCN(c3ccccc3Cl)CC2)cc1 | -4.42%
21 | COc1cc(/C=C/C(=O)OCC(=O)c2ccccc2)cc(OC)c1OC | -7.7%

Row | Compound | inhibition
22 | CC[C@@H]1CCCCc2ccccc2[C@@H](C(=O)C[C@H](O)CC(C)=O)OC1=O | -4.02%
23 | C=CCOc1ccc(/C=C2\SC(=S)N(CCC(=O)O)C2=O)cc1 | 6.13%
24 | COc1cc(NC(=O)COC(=O)c2cc(S(=O)(=O)N3CCOCC3)ccc2F)cc(OC)c1 | -6.13%
25 | COc1cc(OC)cc(-c2c(C#Cc3ccsc3)c3cc(-c4ccc(SC)cc4)ccc3n2C)c1 | -8.45%
26 | N=c1c2c3c(sc2ncn1N)CCCCC3 | -7.57%
27 | CS(=O)(=O)c1ccc(Cl)c(NC(=O)COC(=O)c2cccc(S(=O)(=O)N3CCCC3)c2)c1 | 5.04%
28 | CSCCC(NC(=O)c1ccco1)C(=O)NCCc1ccc(F)cc1 (configuration not stated) | -4.83%
29 | O=C(Nc1ccccc1)O/N=C1/CCCc2occc21 | -0.26%
30 | CCN(CC)CCCNC(=S)N(CCO)Cc1cc2cc3c(cc2[nH]c1=O)OCO3 | 3.65%
31 | CNC(=O)NC(=O)C(OC(=O)c1cccc(S(=O)(=O)N2CCCCC2)c1)c1ccccc1 (configuration not stated) | 30.1% (active)
32 | O=C(COc1ccc([N+](=O)[O-])cc1)Nc1ccc(N2CCCC2)cc1 | 54.5% (active)
33 | CCC(=O)c1ccc(OCC(=O)Nc2ccc(N3CCCCC3)cc2)cc1 | -1.33%
34 | O=C(Nc1ncccc1O)c1ccc(S(=O)(=O)N2CCCC2)cc1 | 72.1% (active)
35 | C=CCC[C@@H](Cc1ccc(F)cc1)C(=O)OC[C@H](Cc1c[nH]c2ccccc12)NC(=O)[C@@H](CC=C)CC(=O)N(CCO)Cc1ccccc1 | 41.9% (active)
36 | COc1cccc(N2CC(NS(=O)(=O)c3cccs3)CC2=O)c1 (configuration not stated) | -2.66%
37 | Cc1ccc(S(=O)(=O)NCCNC(C)c2ccc(Br)cc2)cc1 (configuration not stated) | 6.4%
38 | CCN(C[C@H]1N[C@@](CC)(C(=O)OC)[C@H]2C(=O)N(Cc3ccccc3)C(=O)[C@@H]12)S(=O)(=O)c1ccc(C(F)(F)F)cc1 | 4.73%
39 | COCCCNC(=S)N(CCN(C)C)Cc1cc2cc3c(cc2[nH]c1=O)OCCO3 | 54.7% (active)
40 | COc1cc(CNC2CCCC2)c(Br)cc1OCc1ccccc1 | 3.98%
41 | CN(CC(=O)NCCc1ccc(S(N)(=O)=O)cc1)CC(=O)Nc1ccc(Cl)cc1 | 2.8%
42 | CC(C)(C)OC(=O)C[C@@H]1C/C=C\C[C@@H](CC(=O)N[C@H](CO)Cc2ccccc2)C(=O)NC[C@@H](c2ccccc2)OC1=O | -3.9%
